The panel holds about 83,000 compounds, 20% with a hit somewhere; the sample as a whole holds those more often.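 Step 1: grow cells in 96-well plates. Step 2: add test compound at a single concentration. Step 3: incubate 48 h. Step 4: record percent growth.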 Unmarked numbers belong to inactive results. Activity calls are given as the source filed them. The calls were made as follows: active = growth percent below 10; inactive = the rest.
Assays:
Assay in all cases: NCI-60 one-dose screen, 48 h (100 = growth as untreated, 0 = no growth, -100 = all killed)
DU-145 prostate = settings: 10 µM unless noted
K-562 leukemia = settings: 10 µM unless noted
MALME-3M melanoma = settings: 10 µM unless noted
MDA-MB-231 breast = settings: 10 µM unless noted
RXF 393 renal = settings: 10 µM unless noted
SF-268 CNS = settings: 10 µM unless noted
SF-295 CNS = settings: 10 µM unless noted
SF-539 CNS = settings: 10 µM unless noted
UACC-257 melanoma = settings: 10 µM
M14 melanoma = settings: 10 µM unless noted
HCT-15 colon = settings: 10 µM unless noted
HT29 colon = settings: 10 µM unless noted
SNB-19 CNS = settings: 10 µM unless noted
U251 CNS = settings: 10 µM unless noted
PC-3 prostate = settings: 10 µM unless noted
SK-MEL-5 melanoma = settings: 10 µM unless noted
UACC-62 melanoma = settings: 10 µM unless noted
LOX IMVI melanoma = settings: 10 µM unless noted
SK-MEL-28 melanoma = settings: 10 µM unless noted
SNB-75 CNS = settings: 10 µM unless noted

Compound | growth (DU-145 prostate) | growth (K-562 leukemia) | growth (MALME-3M melanoma) | growth (MDA-MB-231 breast) | growth (RXF 393 renal) | growth (SF-268 CNS) | growth (SF-295 CNS) | growth (SF-539 CNS) | growth (UACC-257 melanoma) | growth (M14 melanoma) | growth (HCT-15 colon) | growth (HT29 colon) | growth (SNB-19 CNS) | growth (U251 CNS) | growth (PC-3 prostate) | growth (SK-MEL-5 melanoma) | growth (UACC-62 melanoma) | growth (LOX IMVI melanoma) | growth (SK-MEL-28 melanoma) | growth (SNB-75 CNS) [%]
COc1cc(/C=N/n2cnc3oc(-c4ccccc4)cc3c2=N)cc(CN2CCCCC2)c1O | -82.8% (active) | 3.54% (active) | -81% (active) | -73.4% (active) | -66.7% (active) | -66.9% (active) | -96% (active) | -87.9% (active) | -27% (active) | -83.5% (active) | -79.8% (active) | -14.1% (active) | -41.3% (active) | -66.5% (active) | -31% (active) | -89.7% (active) | -74.8% (active) | -86.6% (active) | -85.8% (active) | –
N#Cc1c(-c2cccs2)cc(-c2cnccn2)nc1SCC(=O)NNC(=S)Nc1ccc(F)cc1 | 109% | 92.2% | 127% | 94.5% | 141% | 106% | 106% | 98.1% | 112% | 104% | 102% | 116% | 94.7% | 101% | 99.3% | 89.5% | 87.8% | 72.1% | 114% | –
CCc1ccc(NC(=O)N[C@@H](Cc2cccc(F)c2)C(=O)N[C@@H]2C(=O)N3CCC[C@H]3C(=O)N3CCCC[C@H]3C(=O)N[C@@H](C)C(=O)N3C[C@H](C)C[C@H]3C(=O)O[C@H]2C)c(F)c1 | 25.2% | 17.5% | 41.4% | 26.8% | -10.1% (active) | 34.9% | 4.24% (active) | 29.8% | 22.2% | 22% | 11.6% | 20.1% | 27.5% | 31.1% | – | -20.9% (active) | – | 14.1% | 36.1% | 20.8
O=C(CCCCCCN1CC(=O)N2[C@@H](c3cc(F)cc(F)c3)c3[nH]c4ccccc4c3C[C@H]2C1=O)NO | 65.7% | 32.2% | 30.7% | 62% | 33.6% | 79.8% | 60% | 60.5% | 44.1% | 51.9% | 96.7% | 47.8% | 65.9% | 57.3% | 48.5% | 47.2% | 21.4% | 19.6% | 52.7% | –
Oc1ccc(-c2nnc(SCc3ccc(O)c4ncccc34)n2-c2ccccc2)cc1 | 24.6% | 10.8% | 3.9% (active) | 30.1% | -7.54% (active) | 10.2% | 5.53% (active) | -6.02% (active) | -4.16% (active) | -28% (active) | 20.3% | 24.9% | 14.7% | 9.39% (active) | 32.3% | -44.6% (active) | -4.05% (active) | 5.09% (active) | 17% | –
O=C1[C@H]2Cc3c([nH]c4ccccc34)[C@@H](c3c(Cl)cccc3Cl)N2C(=O)CN1C1CCN(Cc2ccccc2)CC1 | 39.2% | 5.96% (active) | 61.4% | 89.3% | 81.6% | 73.8% | 106% | 93.5% | 105% | 78.1% | 25.5% | 9.36% (active) | 89.6% | 50.1% | 77.8% | 84.6% | 72.5% | -31.2% (active) | 93.1% | –
COc1cc2cc(Oc3ccc(NC(=O)c4cccc(C(F)(F)F)c4)cc3)c(C)nc2cc1OCCN(C)C | 68.6% | 7.14% (active) | -73.7% (active) | 79% | 39.6% | 92% | -50.5% (active) | 63.3% | 93.2% | 80.8% | -8.74% (active) | 27.5% | 94.2% | 63.4% | 74.2% | -7.47% (active) | 89.4% | -81.3% (active) | – | –

Source: PubChem BioAssay (NCI)
